About 83,000 compounds went through this panel and 20% of them were active in at least one assay; those are over-represented in the sample as a whole.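 The test compound was applied at a single concentration to cells in 96-well plates for 48 hours, and percent growth was recorded.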 Values without a mark were called inactive. Calls of active or inactive are those of the source. The calls were made as follows: active = growth percent below 10; inactive = the rest.
Columns and labels:
Assay in all cases: NCI-60 one-dose screen, 48 h (100 = growth as untreated, 0 = no growth, -100 = all killed)
Details in all cases: 10 µM unless noted
[1] = tested on: T-47D breast
[2] = tested on: BT-549 breast
[3] = tested on: MDA-MB-435 melanoma
[4] = tested on: SW-620 colon
[5] = tested on: MCF7 breast
[6] = tested on: HCT-116 colon
[7] = tested on: HCC-2998 colon
[8] = tested on: KM12 colon

| Compound | growth [1] | growth [2] | growth [3] | growth [4] | growth [5] | growth [6] | growth [7] | growth [8] |
| --- | --- | --- | --- | --- | --- | --- | --- | --- |
| CCCCCCNC(=O)Oc1ccc(/C(=C(/C)c2ccc(OC)cc2)c2ccc(OCCN3CCCC3)cc2)cc1 | 59.7% | 84.3% | 74.4% | 62.6% | 18.2% | 31.4% | 87.9% | 82% |
| Cc1nc(-c2cc3ccccc3c(N3CCN(C)CC3)n2)cs1 | 84.3% | 97.5% | 99.9% | 98.6% | 92.7% | 93% | 95.3% | 103% |
| O=C1[C@H]2Cc3c([nH]c4ccccc34)[C@H](c3ccc(Cl)cc3)N2C(=O)CN1C1CCN(Cc2c(Cl)cccc2Cl)CC1 | 62.5% | 91.6% | 77% | 77% | 19.1% | 37.8% | 44.1% | 72.5% |
| O=c1[nH]c(CCl)nc2c1cnn2-c1ccccc1 | 95.2% | 94.1% | 104% | 102% | 79.5% | 94.9% | 105% | 101% |
| C#C[C@]1(O)CC[C@H]2[C@@H]3CC=C4c5sc(Nc6ccncc6)nc5CC[C@]4(C)[C@H]3CC[C@@]21C | 39.9% | 15.9% | -75.2% (active) | -37.2% (active) | -42.1% (active) | 3.69% (active) | 1.79% (active) | -94.1% (active) |
| CCCCCCNC(=O)Oc1ccc(/C(=C(\C)c2ccc(Cl)cc2)c2ccc(OCCN(C)C)cc2)cc1 | 54.8% | 77.4% | 85.3% | 21.3% | 10.8% | 18.7% | 71.4% | 83.1% |
| O=C(Nc1ccccc1)Nc1nc2ccc([N+](=O)[O-])cc2s1 | -14.3% (active) | -11.8% (active) | 2.4% (active) | 11.5% | 2.9% (active) | 4.52% (active) | 10.8% | 3.66% (active) |
| Clc1ccc(-c2nc3ccc(/C(=N\N=C\c4ccccc4)c4ccccc4)cc3[nH]2)cc1 | 70.7% | 92.5% | 88.9% | 91.2% | 78.3% | 84.5% | 103% | 82.3% |
| COc1ccc2c(c1)c(-c1nnc(N)nc1-c1cn(C)c3ccccc13)cn2C | 82.3% | 108% | 91.6% | 94.6% | 79.5% | 89.2% | 102% | 94.6% |
| COc1cccc(/C=C/C(=O)c2ccc(NC(=O)COc3cccc4cccnc34)cc2)c1 | 82.9% | 86.1% | 100% | 94.3% | 52.4% | 3.49% (active) | 99.3% | 96.3% |
| CN1CCN(c2ccc(NC(=O)Nc3ccc4c(ccn4-c4cccc(C(N)=O)n4)c3)cc2C(F)(F)F)CC1 | 80.6% | 89.9% | -45.2% (active) | -10.5% (active) | 10.7% | 12.3% | 63.4% | 22% |
| Fc1ccc(-c2cc3nc(C(Cl)Cl)nc(-c4cccs4)n3n2)cc1 | 25.2% | 92% | 14.3% | 2.69% (active) | 3.99% (active) | -2.24% (active) | -61.5% (active) | -30.5% (active) |
| NC(N)=NS(=O)(=O)c1ccc(N=NC2C(=O)NN(c3ccccc3)C2=O)cc1 (centres undefined) | 95.8% | 107% | 101% | 100% | 93.2% | 97.3% | 103% | 103% |
| CN1CCN(c2nc(-c3cnc4ccccc4n3)cc3ccccc23)CC1 | 68.9% | 85.7% | 27.1% | 11.5% | 54.9% | 21.4% | -26.4% (active) | 88.1% |
| Nc1c(C(=O)c2ccccc2)sc2nc(-c3cnccn3)cc(-c3cccs3)c12 | 98.9% | 116% | 98.9% | 105% | 90.8% | 96.5% | 105% | 102% |
| C/C(=C(/c1ccc(O)cc1)c1ccc(OCCN2CCCCCC2)cc1)c1ccccc1 | 20.5% | 61.1% | 52.4% | -52.6% (active) | 10.2% | 28.2% | 34.8% | 43.2% |
| CN1CCN(Cc2ccc(NC(=O)c3cncc(C#Cc4[nH]nc5ncncc45)c3)cc2C(F)(F)F)CC1 | 39.2% | 118% | 38.9% | 31.6% | 46% | 17.7% | 44.3% | 10.5% |

| Compound | growth [1] | growth [2] | growth [3] | growth [4] | growth [5] | growth [6] | growth [7] | growth [8] |
| --- | --- | --- | --- | --- | --- | --- | --- | --- |
| CCOC(=O)c1c(NCC(=O)Nc2cccc(Cl)c2)sc2c1CCCC2 | 63.4% | 70.1% | -2.01% (active) | 76.1% | 43% | 73.5% | 103% | 95.8% |
| O=C1/C(=C/c2ccc([N+](=O)[O-])cc2)SC(=Nc2ccccc2)N1Nc1ccccc1 | 56.2% | 95.6% | 71.1% | 43.2% | 44.1% | 26.9% | 85.3% | 77.5% |
| Cn1cc(-c2nnc(N)nc2-c2cn(C)c3ccc(F)cc23)c2cc(F)ccc21 | 69.1% | 99.8% | 101% | 102% | 87.2% | 92.7% | 104% | 90.8% |
| Nc1nc(N)c2c(n1)NC(c1ccc(Cl)cc1)CC(c1ccc(Nc3nc(NCCO)nc(Nc4ccc(Cl)cc4)n3)cc1)=N2 (centres undefined) | 51.9% | 58.3% | 5.23% (active) | -36.2% (active) | -75.1% (active) | -84.8% (active) | 18.6% | 11.5% |
| Cc1ccc(/C=C/CC(=O)Nc2ccc(C(=O)Nc3ccc(F)cc3N)cc2)cn1 | 28.6% | 73% | 47.2% | 46.3% | 39.6% | 39% | 64.6% | 75.2% |
| COc1ccc(-c2no[n+]([O-])c2Nc2ccccc2Br)cc1 | 80% | 113% | 107% | 101% | 84.9% | 93.7% | 111% | 101% |
| CN1CCN(Cc2ccc(NC(=O)c3cncc(C#Cc4cnc5ccc(NC6CCOCC6)nn45)c3)cc2C(F)(F)F)CC1 | -66.2% (active) | -94.4% (active) | -70.2% (active) | -42.1% (active) | -60.3% (active) | -79% (active) | -19.8% (active) | -42.1% (active) |
| CNC(=O)c1cc(N2CCc3cc(NC(=O)Nc4ccc(Cl)c(Cl)c4)ccc32)ccn1 | 63.4% | 77% | 84.2% | 114% | 63.3% | 92.7% | 98% | 30.4% |
| CN(C)c1ncc(/C=C2\SC(=S)N(Cc3ccccc3Cl)C2=O)s1 | 96.9% | 102% | 103% | 82.6% | 92.1% | 40.5% | 102% | 97.5% |
| CC(C)=CCc1c2c(c(O)c3c1O[C@]14C(=C[C@@H]5C[C@H]1C(C)(C)O[C@@]4(C/C=C(/C)C(=O)O)C5=O)C3=O)CC(O)C(C)(C)O2 (some centres undefined) | -10.2% (active) | -14.3% (active) | -16% (active) | -44.8% (active) | -41.4% (active) | -69.8% (active) | -84.7% (active) | -68.9% (active) |
| CCOC(=O)CC(=O)CSC1=NC2C(NN1)N(C)C(=O)N2C (centres undefined) | 31.8% | 101% | 94.6% | 75.8% | 10.9% | 9.01% (active) | 105% | 101% |
| O=C(CN1C(=O)CSC1=O)Nc1ccc(C(=O)/C=C/c2cc3ccccc3nc2Cl)cc1 | 58.7% | 66.1% | 25.6% | 95.6% | 12.5% | -45.5% (active) | 82.1% | 62.2% |
| O=C1c2c(c3c4ccc(Br)cc4oc3c3[nH]c4ccccc4c23)C(=O)N1CCO | 10.5% | 55.3% | 59% | 47% | 18.6% | 39.6% | 77.8% | 65.6% |
| CCNC(=O)Oc1ccc(/C(=C(/C)c2ccc(Cl)cc2)c2ccc(OCCN3CCCC3)cc2)cc1 | 56.8% | 90.4% | 89.8% | 83.1% | 25.3% | 53.1% | 77.4% | 95.5% |
| COc1cc2oc(-c3cccc(NC(=O)c4cc(NC(=O)[C@H](C)N)ccc4Cl)c3)cc(=O)c2c(OC)c1OC | 67.9% | 108% | 105% | 104% | 91.4% | 94.9% | 100% | 96.3% |
| C/C(=C(/c1ccc(O)cc1)c1ccc(OCCN2CCCC2)cc1)c1ccc(Cl)cc1 | 24.9% | 89.6% | 20% | -57.1% (active) | 5.58% (active) | 36.6% | 17.2% | 46.5% |
